{"source": "PubChem BioAssay AID743446", "about": "(Broad Institute, 2014)", "note": "Potency and affinity values are given separately. Activity calls are given as the source filed them. No rule for the calls is given here."}
{"experiment": "viability loss in HEK293 cells – cell-based, plate reader, cherry-picked samples, cytotoxicity control, dose response (AID 743446)", "conditions": "active compounds read low; at 26 µM unless noted"}
{"smiles": "Cc1cc(-c2nc3cc(F)ccc3s2)ccc1N", "max activity": "28.1% [at 1.6 µM] (inactive)"}
{"smiles": "CC(C)C(=O)N1CCN(c2ccc(NC(=O)COc3ccccc3[N+](=O)[O-])cc2)CC1", "max activity": "-46.9% (inactive)"}
{"smiles": "O=C(c1cc(-c2ccccc2Cl)on1)N1CCCC1", "max activity": "27.2% (inactive)"}
{"smiles": "O=C(COC(=O)c1ccccc1C(=O)c1ccc(Cl)c([N+](=O)[O-])c1)NC1CC1", "max activity": "8.38% [at 6 µM] (inactive)"}
{"smiles": "C[C@@H]1CN([C@H](C)CO)C(=O)c2c(c3ccccc3n2C)-c2ccccc2CO[C@@H]1CN(C)S(=O)(=O)c1ccc(C(F)(F)F)cc1", "max activity": "-8.56% (inactive)"}
{"smiles": "CSc1ccc(NC(=O)Nc2cc(C)ccn2)cc1", "max activity": "12.9% [at 0.05 µM] (inactive)"}
